Source: PubChem BioAssay (University of Kansas High Throughput Screening Laboratory)
mHTT-CaM PPI inh – mHTT-calmodulin interaction abrogation. P42858. AlphaScreen His-mHTT/GST-CaM binding, luminescence. inhibition, % at 15 µM. hit rate 3.6% among 190,000. AID 1671202
Pf apPOL inh – Pf-apPOL DNA polymerase inhibition. Recombinant Pf-apPOL, molecular beacon fluorescence, 1.5 h. inhibition, % at 10 µM. hit rate 0.25% among 210,000. AID 1794808
Each line names hits and unclear results; the compound was inactive in the other large screens. Rows were chosen to be rich in hits. Some 3.5% of all compounds tested hit in one or more screens of this group. Rule as the data show it: active = inhibition above about 50%; inactive = the rest.

c1ccc(CN2CCC(NC3CC4CCC3C4)CC2)cc1 (centres undefined)	none
COc1ccc(CNC(=O)CN2CCC(c3nc(-c4ccccc4Cl)no3)CC2)cc1	none
COc1ccccc1CN1C(=O)CCC1(C)C(=O)NC1CCCC(C)C1C (centres undefined)	none
CCOc1ccc(N2COc3ccc(Br)cc3C2)cc1	mHTT-CaM PPI inh 84.0
CCn1nc(CNC(=O)C2CCC2)c2ccccc21	none
CC(=O)Nc1nc2ccc(Br)cc2s1	none
O=C(OCC1OC(O)C(O)(COC(=O)c2cc(O)c(O)c(O)c2)C1O)c1cc(O)c(O)c(O)c1 (centres undefined)	Pf apPOL inh 64 (no result: mHTT-CaM PPI inh)
Cc1ccc(/C=C/C2=NC(=C/c3ccc(F)cc3)/C(=O)O2)cc1	none
CN1CCN(C(=O)c2cccc(N3CCNC(c4ccccc4)C3)n2)CC1 (centres undefined)	none
O=C1CSC(c2cn(-c3ccccc3)nc2-c2ccc(Cl)cc2)N1Cc1ccco1 (centres undefined)	mHTT-CaM PPI inh 90
CS(=O)(=O)N(CC(=O)NC1CCCCC1)c1ccc(Cl)c(Cl)c1	none
CCc1cc(-c2n[nH]c(C)c2Oc2ccccc2)c(O)cc1O	mHTT-CaM PPI inh 81
CCOC(CN1CCCCC1)OCC	none (no result: Pf apPOL inh)
c1ccc(CNc2ncnc3c2CCC3)cc1	none
COC(=O)C=C1NCCNC1=O	none (no result: mHTT-CaM PPI inh)
CC(C)(C)c1cc(S)cc(C(C)(C)C)c1O	none (no result: Pf apPOL inh)
Cc1nc(-c2nnc(NC(=O)Cn3c(=O)oc4ccccc43)o2)cs1	mHTT-CaM PPI inh 98
COc1ccc(-n2nc(C(=O)NCC(=O)NCc3ccccc3)c3ccccc3c2=O)cc1Cl	mHTT-CaM PPI inh 98
c1ccc(-c2nc(-c3ccccn3)nc(-c3ccccn3)n2)nc1	none (no result: Pf apPOL inh)
O=C(NC1CCCCC1)C1CCc2sc(C(=O)N3CCOCC3)cc2C1 (centres undefined)	none
Cc1[nH]c2ccccc2c1SCCNC(=O)c1cccc(F)c1	none
O=[N+]([O-])c1cccc(CNc2cccc(F)c2)c1	none
CCc1nccn1Cc1nc(-c2ccc(F)c(Cl)c2)no1	none
Cc1cc(C)cc(-n2cc(-c3ccc(F)cc3)[nH]c2=O)c1	none
CCOc1ccc(-c2c(C#N)c(N)n3c(nc4ccccc43)c2C#N)cc1OC	none
Cc1c(NC(=O)c2ncn[nH]2)cccc1-c1nc2ccccc2s1	mHTT-CaM PPI inh 51
CCc1ccc(N2CC34C=CC(O3)C(C(=O)OC)C4C2=O)cc1 (centres undefined)	none
Cc1ccccc1CN1C(=O)C(=O)c2cc(Cl)ccc21	mHTT-CaM PPI inh 51
COc1cccc(CNCc2ccccc2[N+](=O)[O-])c1OC	none
CCN(C)c1nc(-c2ccccc2Cl)c2c(N)n(-c3ccc(F)cc3)nc2n1	none
Cc1nc(-c2ccccc2)sc1C(=O)N1CCC(C(C)C(=O)NC2CCCC2)CC1 (centres undefined)	mHTT-CaM PPI inh 100
O=C(O)c1n[nH]c([N+](=O)[O-])c1Br	none (no result: Pf apPOL inh)
COCOCCn1cc(CN2CCS(=O)(=O)N(Cc3ccc(-c4cccc(N(C)C)c4)cc3)C(C(C)C)C2=O)nn1 (centres undefined)	mHTT-CaM PPI inh 56.7
Cc1noc(C)c1S(=O)(=O)N1CCC(CC(=O)NCCC2=CCCCC2)CC1	none
CC1=C(c2ccc(Cl)cc2)NN=C(N=Cc2ccco2)S1	none
COc1cc(OC)c(OC)cc1C=C1Oc2c(ccc3c2CN(CCN2CCOCC2)CO3)C1=O	none
CCOc1ccc(NC(=O)c2ccc(F)c(S(=O)(=O)NC3CCCCC3)c2)cc1	none
CN(C)c1ccc(Nc2cccc3nccnc23)cc1	mHTT-CaM PPI inh 61
O=C(/C=C/c1ccc2c(c1)OCO2)Nc1c2c(nn1-c1ccc(F)cc1)CSC2	none
O=C(NCCc1ccc(F)cc1)C1CC(=O)N(CCc2c[nH]c3ccc(Cl)cc23)C1 (centres undefined)	none
COc1ccc(C=C2Oc3cc(OCC#N)ccc3C2=O)c(OC)c1	none
CC(=O)c1ccc(NC(=O)CCN2C(=O)C3C4CCC(C4)C3C2=O)cc1 (centres undefined)	none
Cn1nc(-c2nc(-c3cccc(F)c3)no2)c2c1CCN(C(=O)c1cccs1)C2	mHTT-CaM PPI inh 61.1
COc1ccc2[nH]c(=O)c(C=O)cc2c1	none
COc1ccc(OCC(=O)NCCN2CCOCC2)cc1	none
CC1=C(C(=O)Nc2ccccn2)C(c2ccc(F)cc2)C2=C(CCCC2=O)N1 (centres undefined)	none
Cc1cc2c(N3CCCC(C(=O)N4CCN(c5ccccc5)CC4)C3)nccc2s1 (centres undefined)	mHTT-CaM PPI inh 100
C/C(=N/O)c1ccc(Br)cc1	none (no result: Pf apPOL inh)
Cc1ccc(NC(=O)c2cc(S(=O)(=O)NC3CCCCC3)ccc2F)cc1Cl	none
CCc1cccc(C)c1NC(=O)C1CCCN(c2nccc(C)n2)C1 (centres undefined)	none
Cc1ccc2nc(/C(C#N)=C/c3ccc([N+](=O)[O-])o3)[nH]c2c1	none
O=C(Cn1cnc2c(oc3ccccc32)c1=O)NCc1ccc(Cl)cc1	none
NS(=O)(=O)c1ccc(Nc2nc(-c3ccncc3)cs2)cc1	none
Cc1ccc(C2=NN(C(=O)CN(C)C(=O)C(C)C)C(c3ccc(F)cc3)C2)cc1C (centres undefined)	mHTT-CaM PPI inh 98
O=C(c1cccs1)N1CCN(C(=O)C2CCCCC2)CC1	none (no result: mHTT-CaM PPI inh)
